This is an account of results in PubChem BioAssay (NCI).

What all share (test): NCI-60 one-dose screen, 48 h (100 = growth as untreated, 0 = no growth, -100 = all killed)
Common to all, as to settings: 10 µM unless noted

Test [1] relates to HCT-15 colon.
The subject of test [2] is HT29 colon.
In test [3] the test system is SNB-75 CNS.
Test [4] concerns SNB-19 CNS.
Test [5] concerns U251 CNS.
In test [6] the test system is PC-3 prostate.
Test [7] concerns SK-MEL-5 melanoma.
For test [8], the system named is UACC-62 melanoma.
The subject of test [9] is LOX IMVI melanoma.
The subject of test [10] is SK-MEL-28 melanoma.
Test [11] has as its system SK-MEL-2 melanoma.
In test [12] the test system is EKVX NSCLC.
For test [13], the system named is SN12C renal.
Test [14] has as its system UO-31 renal.
In test [15] the test system is TK-10 renal.
The subject of test [16] is ACHN renal.
In test [17] the test system is CAKI-1 renal.
In test [18] the test system is A498 renal.
In test [19] the test system is CCRF-CEM leukemia.
For test [20], the system named is MOLT-4 leukemia.

The panel holds about 83,000 compounds, 20% with a hit somewhere; the sample as a whole holds those more often.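 Testing used 96-well plates and a 48-hour single-concentration exposure. Example: -40 means 40% of the starting cells died.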 A number with no mark means an inactive call. Activity calls are given as the source filed them. How the source made its calls: active means growth percent below 10; inactive means the rest.

As for `CN1CCN(CCCCCC(=O)Nc2nc(-c3cccc(NS(=O)(=O)c4cccc5c(N(C)C)cccc45)c3)cs2)CC1`, the growth in [1] was 23.1%; in [2], 15.8%; in test [3], 76.7%; in test [4], 83.7%; in test [5] it was 65%; in test [6], 67.4%. Besides, the growth was 71% in [7]; 83.2% in [8]; -84.8% (active) in [9]; -61.1% (active) in test [10]; 102% in test [11]; 74.7% in [12]. Besides, the growth is 70.6% in test [13]; 75.1% in test [14]; 119% in [15]; 88.4% in test [16]; 74.3% in [17]; 88.6% in test [18]. The growth in test [19] was 59.8%; in test [20] it was 39.5%.

Turning to `O=C(NNc1nc2cc(F)cc(F)c2n2cccc12)c1cccnn1`, the growth in test [1] is 27.9%; in test [2], 30.2%; in test [3] it was 24.5%; in test [4] it was 21.6%; in test [5], 15.3%; in [6] it was 30.7%. The growth was -31.3% (active) in [7]; 9.53% (active) in test [8]; 6.98% (active) in test [9]; 23.9% in [10]; 20.8% in test [11]; 9.18% (active) in test [12]. The growth in [13] is 18.5%; in test [14], 15.4%; in test [15] it was 42.4%; in test [16], 10.3%; in test [17], 12.4%; in test [18], 4.83% (active). Moreover, the growth in test [19] is 6.41% (active); in test [20] it was 7.32% (active).

With `O=C(N/N=C/c1cc2ccccc2nc1Cl)c1cc(-c2nc3ccccc3[nH]2)nc2ccccc12`, the growth in [1] is 82.9%; in [2] it was 90.3%; in [3] it was 83.2%; in [4], 95.3%; in test [5], 92.2%; in [6], 81.6%. Also, the growth in test [7] is 81.9%; in test [8] it was 75.1%; in test [9], 88.9%; in test [10] it was 99.2%; in test [11], 82.8%; in test [12], 93.5%. The growth in test [13] was 99.9%; in test [14] it was 70.7%; in test [15], 91.7%; in test [16], 89%; in [17], 71.6%; in [18] it was 54.6%. Also, the growth is 87.8% in [19] and 82.2% in test [20].

As to `CC1(C)CC[C@]2(C(=O)O)CC[C@]3(C)C(=CC[C@@H]4[C@@]5(C)CC[C@H](NOCCCN)C(C)(C)[C@@H]5CC[C@]43C)[C@@H]2C1`, the growth in test [1] was 64.8%; in [2], 74%; in test [3], 97%; in test [4] it was 93.2%; in [5], 69%; in test [6] it was 65.3%. Besides, the growth was 61.2% in test [7]; 71.4% in test [8]; 32.4% in [9]; 87.4% in test [10]; 93.3% in test [11]; 83.9% in test [12]. Further, the growth is 83.5% in test [13]; 71.4% in [14]; 122% in test [15]; 97.8% in test [16]; 93.7% in test [17]; 110% in test [18]. For the same molecule, the figures for the growth in test [19] and in [20] were 66.4% and 75.3%, respectively.

Consider `C#C[C@]1(O)CC[C@H]2[C@@H]3CC=C4c5sc(N(C)c6ccccc6)nc5CC[C@]4(C)[C@H]3CC[C@@]21C`, for which the growth in [1] is 27.8%; in test [2], -3.51% (active); in test [3], 99.8%; in [4], 91.3%; in test [5] it was 60.6%; in [6] it was 59.1%. In addition, the growth was 87.3% in test [7]; 77% in [8]; 67.8% in test [9]; 76.9% in [10]; 85.8% in test [11]; 103% in [12]. Besides, the growth is 91.2% in test [13]; 106% in test [14]; 137% in [15]; 92.1% in test [16]; 92.3% in [17]; 88.4% in test [18]. Also, the figures for the growth in [19] and in test [20] were 44.3% and 31.3%, respectively.

Consider `COc1ccc2sc(NC(=O)CCCCCCNC(=O)C(O)(O)C(F)(F)F)nc2c1`, for which the growth is 5.37% (active) in test [1]; 5.06% (active) in test [2]; 41.4% in test [3]; 15.9% in test [4]; -51.5% (active) in test [5]; 34.1% in test [6]. In addition, the growth in [7] was -82.2% (active); in test [8] it was -64.6% (active); in test [9], -81% (active); in test [10], 1.51% (active); in test [11], -17.5% (active); in test [12], 23.3%. Besides, the growth is 10.5% in [13]; -13.7% (active) in [14]; -12.4% (active) in test [15]; -26.8% (active) in test [16]; -16.3% (active) in test [17]; -35.2% (active) in [18]. The growth in [19] is 24.6%; in [20], 13%.

`CCNC(=O)Oc1ccc(/C(=C(/C)c2ccc(OC)cc2)c2ccc(OCCN3CCCCCC3)cc2)cc1`: the growth was -25.8% (active) in test [1]; 10.5% in test [2]; 59.4% in test [3]; 61% in test [4]; 38.8% in test [5]; 31.3% in [6]. The growth was 78.5% in test [7]; 41% in test [8]; -6.62% (active) in test [9]; 19.8% in test [10]; 83.4% in test [11]; 69.7% in test [12]. Moreover, the growth was 59.4% in test [13]; 0.828% (active) in test [14]; 116% in test [15]; 61.3% in test [16]; 14.5% in [17]; 54.8% in test [18]. The growth in test [19] is 36.8%; in [20], 17.2%.

Turning to `CC(=O)Nc1cc(N2CCOCC2)c2nc(NC(=O)c3[nH]c(C)c(Cl)c3Cl)sc2c1`, the growth in test [1] is 66.9%; in test [2] it was 65.1%; in [3], 17.3%; in test [4] it was 83.9%; in test [5], 57.8%; in test [6] it was 64.3%. In addition, the growth in test [7] was 77.6%; in [8], 94.8%; in test [9] it was 57%; in [10], 67.5%; in test [11], 83%; in [12], 85.1%. The growth in test [13] was 49.8%; in test [14], 57.9%; in [15], 112%; in test [16] it was 49.3%; in test [17], 93.1%; in [18], 95.6%. The growth in test [19] is 74.2%; in [20], 65%.
